These results are taken from publication PMC4336329 (PLoS ONE, 2015).

Molecules are shown by their SMILES. The whole screen tested about 310,000 compounds, of which about 14,000 (4.5%) showed an effect of 50% or more. The effect is printed as a negative number. Many of the other results were omitted from the sample, so strong results are more common in it than they were.
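Further: peak tail current of the secondary pulse compared with the same well before compound.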

The target of the assay is human ether-à-go-go-related gene (hERG) potassium channel (human, UniProt Q12809). The assay can be described thus: primary screen, population patch clamp on CHO cells stably expressing hERG; higher = less effect of the substance.
human ether-à-go-go-related gene (hERG) potassium channel, sequence (Q12809 whole entry, looked up): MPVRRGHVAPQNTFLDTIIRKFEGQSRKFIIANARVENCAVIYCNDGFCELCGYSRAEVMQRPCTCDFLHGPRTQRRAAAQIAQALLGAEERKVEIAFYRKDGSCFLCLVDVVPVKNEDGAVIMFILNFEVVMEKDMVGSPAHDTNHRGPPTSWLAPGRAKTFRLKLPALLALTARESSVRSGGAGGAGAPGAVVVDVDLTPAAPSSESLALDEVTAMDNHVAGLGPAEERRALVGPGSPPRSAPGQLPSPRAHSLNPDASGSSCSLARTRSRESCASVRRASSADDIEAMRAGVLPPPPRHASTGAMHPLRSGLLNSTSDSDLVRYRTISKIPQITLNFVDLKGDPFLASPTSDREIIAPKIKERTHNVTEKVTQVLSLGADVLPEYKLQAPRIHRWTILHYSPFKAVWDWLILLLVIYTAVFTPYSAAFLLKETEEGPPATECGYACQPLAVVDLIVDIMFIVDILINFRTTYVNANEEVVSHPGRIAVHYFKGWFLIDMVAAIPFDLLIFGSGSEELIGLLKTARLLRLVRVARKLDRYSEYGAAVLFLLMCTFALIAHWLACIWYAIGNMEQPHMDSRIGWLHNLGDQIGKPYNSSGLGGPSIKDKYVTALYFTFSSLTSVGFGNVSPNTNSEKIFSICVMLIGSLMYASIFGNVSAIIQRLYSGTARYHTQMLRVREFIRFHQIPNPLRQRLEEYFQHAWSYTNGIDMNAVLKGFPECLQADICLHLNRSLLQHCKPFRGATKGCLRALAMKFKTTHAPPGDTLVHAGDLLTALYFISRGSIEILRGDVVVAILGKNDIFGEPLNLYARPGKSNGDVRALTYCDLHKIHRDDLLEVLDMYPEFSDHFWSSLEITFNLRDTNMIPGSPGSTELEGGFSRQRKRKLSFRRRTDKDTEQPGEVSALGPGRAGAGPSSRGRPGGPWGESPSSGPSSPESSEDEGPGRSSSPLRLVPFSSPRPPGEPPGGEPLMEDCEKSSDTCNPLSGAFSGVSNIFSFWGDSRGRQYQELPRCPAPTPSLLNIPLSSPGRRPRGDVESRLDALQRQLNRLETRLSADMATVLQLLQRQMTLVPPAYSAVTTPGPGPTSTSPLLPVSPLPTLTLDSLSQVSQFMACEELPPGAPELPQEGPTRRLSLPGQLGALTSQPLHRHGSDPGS
For `O=C(NCc1cccc(F)c1)C1CCN(S(=O)(=O)Cc2ccccc2)CC1`, the “hERG current change (%, negative = inhibition) at 10uM” value is listed as 7.89%.
Under `Cc1ccn2c(CNCCCn3cccn3)c(C(=O)N3CCCCCC3)nc2c1` stands -23.4%; under `O=C(NCC(O)c1ccc([N+](=O)[O-])cc1)c1cccc(S(=O)(=O)N2CCCC2)c1` (stereo not shown), -66.8%; under `Cc1sc2ncnc(N/N=C/c3ccccc3O)c2c1C`, -1.58%.
Under `COc1ccccc1NC(=O)CSc1nc2nc(C)cc(C)c2c(=O)[nH]1` stands 4.82%; under `Cc1cc2oc(=O)cc(CN3CCN(Cc4ccccc4)CC3)c2cc1O`, -53.3%; under `Cc1cc(NCCO)c2ccccc2n1.Cl`, 6.81%.
Then `Cc1ccccc1NS(=O)(=O)c1ccc(OCCNS(C)(=O)=O)cc1`, with -4.01%; and `COc1cccc(OC)c1OCCNCCO`, with 21.5%.
Regarding `COc1ccc(CN2C(=O)Cc3c2nc(N)c2c(N)nc(N4CCOCC4)c(C#N)c32)cc1`, the “hERG current change (%, negative = inhibition) at 10uM” value was -36.8%.
Under `Cc1cc(N2CCN(Cc3cn(C)nc3-c3cccc(Cl)c3)CC2)cc(C)n1` stands -65%; under `Cc1cc(NC(=O)Nc2ccc(F)cc2)no1`, -8.3%; under `CCN(CC)S(=O)(=O)c1ccc(N2CCCCC2)c(NC(=O)c2ccncc2)c1`, -29.5%.
In the case of `CCCC(=O)N1CCN(Cc2nc3cc([N+](=O)[O-])ccc3n2C)CC1`, the “hERG current change (%, negative = inhibition) at 10uM” value is -36.8%.
Then `CCc1ccc(/C=C2/Sc3ccccc3N(CC(=O)NCCCN3CCOCC3)C2=O)cc1`, with -41.3%; and `CCCCN(C(=O)c1ccc(S(=O)(=O)N2CCC(C)CC2)cc1)C1CCS(=O)(=O)C1` (stereo not shown), with -53.2%; and `CCCCCc1nc2ccccc2c(=O)n1-c1ccccc1[N+](=O)[O-]`, with -24.5%.
Under `CCOC(=O)CNc1c(-c2ccc(O)cc2)nc2ccc(Cl)cn12.Cl` stands -39.7%; under `Cc1cccc(NC(=O)N2CCN(Cc3ccccc3)CC2)c1`, 8.14%; under `Cc1ccc(NC(=O)Cn2cnc3cc([N+](=O)[O-])ccc3c2=O)c(Cl)c1`, 16.4%.
Then `CC(=O)NC1CC2CCCC(C1)N2Cc1ccc(C)cc1` (stereo not shown), with -30.5%; and `Cc1cc(C)c(NC(=O)CNC(=O)c2ccc(-n3cncn3)c([N+](=O)[O-])c2)c(C)c1`, with -12.8%; and `Clc1ccc(-c2cnc3ccccc3n2)cc1`, with 9.07%.
`CC(=O)C1=C(O)C(=O)N(c2cccc(Br)c2)C1c1ccccc1Cl` (stereo not shown): the “hERG current change (%, negative = inhibition) at 10uM” value was -4.7%.
As for `CCCc1c(O)nc(SCC(=O)NCc2ccco2)[nH]c1=O`, the “hERG current change (%, negative = inhibition) at 10uM” value is recorded as 27%.
Under `CCN(Cc1ccccc1)S(=O)(=O)c1ccc(C(=O)N(CCCN(C)C)c2nc3cc4c(cc3s2)OCCO4)cc1.Cl` stands -27.5%; under `Cl.O=C(c1ccc(Cl)c(S(=O)(=O)N2CCCCCC2)c1)N1CCN(CCO)CC1`, -34.4%; under `CCN1CCCC(OC(=O)C(c2ccccc2)c2ccccc2)C1.Cl` (stereo not shown), -66.1%.
`O=C(Oc1ccc2c3c(c(=O)oc2c1)CCCC3)c1cccs1`: the “hERG current change (%, negative = inhibition) at 10uM” value is reported as -4.43%.
In the case of `COc1nnc(-c2ccc(N3CCOCC3)c(NC(=O)c3ccccc3)c2)c2ccccc12`, the “hERG current change (%, negative = inhibition) at 10uM” value was found to be -19.5%.
For `Cc1ccc(C)c(OCCC(=O)NCCc2ccc(Cl)cc2)c1`, the “hERG current change (%, negative = inhibition) at 10uM” value is 21.6%.
For `O=C(C1=C[C@@H](C2CCCCC2)C[C@@H](OCc2ccc(CO)cc2)O1)N1CCN(Cc2ccc3c(c2)OCO3)CC1`, the “hERG current change (%, negative = inhibition) at 10uM” value is on record as 4.46%.
Under `Cc1nc(N)c(C#N)c(-c2ccccc2)c1C` stands -10.4%; under `COc1ccc(C2N=C(Nc3ccc(C)cc3)Nc3nc(C)cc(=O)n32)cc1` (stereo not shown), 1.81%.
As to `CCOC(=O)C1CCN(C(=O)Cn2cnc3sc(C)c(S(=O)(=O)N4CCC(C)CC4)c3c2=O)CC1`, the “hERG current change (%, negative = inhibition) at 10uM” value is -67.9%.
Regarding `O=C(OCC(=O)N1CCN(C(=O)c2ccco2)CC1)c1cn(-c2ccccc2)nc1-c1ccccc1`, the “hERG current change (%, negative = inhibition) at 10uM” value is -67%.
In the case of `CN(Cc1ccccc1)CC1CCCN(CCc2ccccc2F)C1` (stereo not shown), the “hERG current change (%, negative = inhibition) at 10uM” value was -49.9%.
Under `COc1ccc(OC)c(C2=Nn3c(nnc3-c3ccco3)SC2)c1` stands -12.6%; under `CCCCOc1cc(C)nc(NCc2ccccc2)n1`, 5.5%.
Regarding `CC[n+]1c(/C=C2/C=C(C)CC(C)C2)sc2ccccc21.[I-]` (stereo not shown), the “hERG current change (%, negative = inhibition) at 10uM” value is given as -3.25%.
Then `COc1cc2nc(N3CCN(C(=O)[C@H]4COc5ccccc5O4)CC3)nc(N)c2cc1OC`, with -37.7%; and `CCCCN(C)CCCNC(=O)c1cc(-c2cccnc2)nc2ccccc12`, with -60.1%; and `CCN(CCCNC(=O)C1CCN(C(=O)c2cc3sccc3n2C)CC1)Cc1ccccc1`, with -38.4%.
Under `Cc1ccc(-c2nc3ccccc3c(=O)n2-c2ccc(O)cc2)cc1` stands -3.92%; under `COc1ccc(NC(=O)CSc2c(C)n[nH]c2C)cc1`, -7.52%.
For the compound `Cc1ccc(-c2nnc(OCc3cccnc3)c3ccccc23)cc1`, the “hERG current change (%, negative = inhibition) at 10uM” value is on record as -75.7%.
Then `Cc1ccc(/C=C/C(=O)N2CCCC(C(N)=O)C2)o1` (stereo not shown), with -8.59%; and `Cn1nc(C(F)(F)F)c(-c2ccc(Br)cc2)c1NC(=O)c1cccnc1`, with 0.61%; and `O=C(CNCc1ccncc1)Nc1cc(S(=O)(=O)N2CCCCC2)ccc1Cl`, with -63.9%.
In the case of `COc1cccc(CNC(=O)CCC2CCCN(C(=O)c3cc(C)on3)C2)c1` (stereo not shown), the “hERG current change (%, negative = inhibition) at 10uM” value is 5.3%.
Under `Cn1nc(-c2ccccc2)c(-c2nc(-c3ccc(Cl)cc3)no2)c1Cl` stands 6.65%.
In the case of `COc1ccc(NC(=O)N(CCCN2CCOCC2)Cc2cccnc2)c(OC)c1`, the “hERG current change (%, negative = inhibition) at 10uM” value is reported as 5.99%.
Regarding `Cc1cc(C)c(OCCCNC2CCCC2)c(Br)c1.O=C(O)C(=O)O`, the “hERG current change (%, negative = inhibition) at 10uM” value is reported as -34.5%.
Regarding `COc1ccc(NC(=O)CNCCC2=CCCCC2)cc1`, the “hERG current change (%, negative = inhibition) at 10uM” value is 7.2%.
Regarding `N#CC(Cc1ccc(OC(F)F)cc1)c1nc2ccccc2[nH]1` (stereo not shown), the “hERG current change (%, negative = inhibition) at 10uM” value was -70.1%.
